About 83,000 compounds went through this panel and 20% of them were active in at least one assay; those are over-represented in the sample as a whole.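 Cell lines were cultured in 96-well plates, exposed to a single compound concentration, and assessed for percent growth 48 hours later.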 Unmarked numbers belong to inactive results. The source made the active and inactive calls. Rule for the calls: active = growth percent below 10; inactive = the rest.

The assay has as its system HL-60(TB) leukemia. In words: NCI-60 one-dose screen, 48 h (100 = growth as untreated, 0 = no growth, -100 = all killed). Particulars: 10 µM unless noted.
Take `O=C1/C(=C\c2ccc(Cl)cc2)CN(C(=S)Nc2ccccc2)C/C1=C\c1ccc(Cl)cc1`: the growth is -15.4% (active).
Turning to `O=C1/C(=C/c2cccc(OCc3ccccc3)c2)Oc2cc(OCCN3CCCCC3)ccc21`, the growth is 67%.
As for `C/C(=C\c1ccccc1)C(O)C(=O)c1nc2ccc([N+](=O)[O-])cc2[nH]c1=O` (centres undefined), the figure is 83%; as for `NC(=O)c1noc(C(=O)c2ccccc2)c1N`, 93.7%; as for `NCCn1cc(-c2nc(-c3c[nH]c4ncccc34)cs2)c2cc(F)ccc21`, 62%.
For `CC(C)C1=NOC(=O)C1=Cc1cn(-c2ccco2)nc1-c1ccccc1`, the growth is 3.89% (active).
The value for `COc1ccc(-n2ncc3c2ccc2cc(S(=O)(=O)c4ccccc4)c(=O)n(C)c23)cc1` was 110%; that for `CCOC(=O)c1[nH]c(C)c(C(=O)O)c1C` was 91.6%.
The value for `CCCNC(=O)Oc1ccc(/C(=C(\C)c2ccccc2)c2ccc(OCCCN(C)C)cc2)cc1` was 65.3%.
The value for `COc1ccc2c(c1)c(-c1nc(-c3c[nH]c4ncccc34)cs1)cn2CCCN1CCCCC1` was -60.8% (active); that for `COc1ccccc1NC(=O)C1=C(C)NC(C)=C(C(=O)Nc2ccccc2OC)C1c1cccc([N+](=O)[O-])c1` was 66.7%; that for `Brc1ccccc1Cn1c(-c2cncs2)nc2ccccc21` was 79.1%.
Turning to `COc1ccc(C2CC(c3ccc4c(c3)OCO4)=NN2C=O)cc1` (centres undefined), the growth is 106%.
As for `CC1=C(NCCN2CCCC2)C(=O)c2c(OCc3ccc(F)c(Cl)c3)cccc2C1=O`, the figure is 98.1%.

The values above are taken from PubChem BioAssay (NCI).
